Drawing on PubChem BioAssay AID651610 (Broad Institute, 2012), this text covers inhibition for 45 compounds.

Hit rate of the full screen: of about 360,000 compounds, about 3,900 (1.1%) were called active. This excerpt belongs to a sample that is enriched for actives. Values without a mark were called inactive.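 Rule for the calls: active = mean replicate inhibition score of at least 50 and every replicate individually at or above 50; inconclusive = only one of the two criteria met; inactive = mean below 50 and not all replicates reaching 50.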

The experiment is described as follows: blockers of JRFL envelope-mediated fusion – HeLa-JRFL effector, CEM21 target cells, luciferase, primary screen (AID 651610).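 Note: 0% = plate neutral controls and 100% = maraviroc near 300 nM.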 The settings on record: HeLa-JRFL Env/CEM21 cell fusion, active compounds read high; at 16.7 µM unless noted.
For the compound `Cc1ccc(S(=O)(=O)Nc2ccc3c(c2)C(=O)N([C@H](C)CO)C[C@@H](C)[C@H](CN(C)S(=O)(=O)c2cccs2)OCCCC[C@@H](C)O3)cc1`, the inhibition is -10.4%.
In the case of `Cc1ccc(S(=O)(=O)Nc2ccc3c(c2)C(=O)N([C@H](C)CO)C[C@H](C)[C@H](CN(C)S(=O)(=O)c2ccc(F)cc2)OCCCC[C@@H](C)O3)cc1`, the inhibition is -11.1%.
For `CCN1C[C@@H]2[C@@H]3C(=O)N(Cc4ccccc4)C(=O)[C@@H]3[C@](C)(C1=O)N2C(=O)c1ccc(C(C)(C)C)cc1` the value was -9.05% [at 12.3 µM].
Regarding `O=C(C[C@@H]1CC[C@@H]2[C@H](COC[C@H](O)CN2C(=O)c2cccnc2)O1)NC1Cc2ccccc2C1`, the inhibition was -0.583%.
For `CC(C)(C)NCc1cc(Br)ccc1OC1CCCC1`, the inhibition is 14.4% [at 12.3 µM].
Regarding `C[C@@H]1CN([C@H](C)CO)C(=O)Cc2cc(NS(=O)(=O)c3ccc(Cl)cc3)ccc2O[C@H]1CN(C)S(=O)(=O)c1cccs1`, the inhibition is -4.91%.
As for `Cc1ccc(NS(=O)(=O)c2ccc(C(C)(C)C)cc2)cn1`, the inhibition is 3.22% [at 12.3 µM].
As to `O=C(Cc1ccncc1)NCC[C@H]1CC[C@H](NC(=O)C2CC2)[C@H](CO)O1`, the inhibition was 4.94%.
Turning to `COc1ccccc1C(=O)NC(CCSC)C(=O)N1CCN(C(C)=O)CC1` (stereo not given), the inhibition is -8.21% [at 12.3 µM].
On to `C[C@@H]1CN([C@H](C)CO)C(=O)c2c(c3ccccc3n2C)-c2ccccc2CO[C@H]1CN(C)C(=O)[C@@H](Cc1ccccc1)N(C)C`, for which the inhibition is -56.3%.
`NC(Cc1ccccc1)c1csc(Nc2cc(Oc3ccccc3)ncn2)n1` (stereo not given): the inhibition is -44.1% [at 12.3 µM].
Take `C[C@@H]1NC(=O)[C@@]2(C)[C@@H](c3ccccc3)[C@H]3COc4ccccc4[C@@H]3N2C1=O`: the inhibition was 1% [at 12.3 µM].
The value for `COC(=O)[C@@]1(C)[C@H]2C(=O)N(Cc3ccccc3)C(=O)[C@H]2[C@H]2CN=C(SCC3CC3)N21` was 84% [at 12.3 µM] (active); that for `O=C(COC(=O)c1ncc(Cl)c(Cl)c1Cl)NCc1ccccc1` was -4.53% [at 12.3 µM].
In the case of `O=C(Nc1cccn(Cc2ccccc2Cl)c1=O)NC1CCCCC1`, the inhibition was -4.39% [at 12.3 µM].
The value for `Cc1ccc(S(=O)(=O)N2C[C@@H]3CCCC[C@@H]3[C@@H](C)[C@H]2c2cn(Cc3ccccc3)c3ccc(F)cc23)cc1` was 77% [at 12.3 µM] (active); that for `C[C@H](CO)N1C[C@H](C)[C@@H](CN(C)C(=O)C2CC2)Oc2cc(-c3cccc(C#N)c3)ccc2S1(=O)=O` was 6.81%; that for `C[C@@H]1CN([C@H](C)CO)C(=O)c2cc(NC(=O)Nc3ccccc3)ccc2O[C@@H](C)CCCCO[C@H]1CN(C)Cc1ccc(C(F)(F)F)cc1` was 5.92%.
For `CN(C)C=NC(=O)c1cccn1-c1ncc(C(F)(F)F)cc1Cl` the value was 8.04% [at 12.3 µM]; for `CC[C@]1(C(=O)OC)[C@H]2C(=O)N(Cc3ccccc3)C(=O)[C@H]2[C@H]2CN=C(SCc3ccccc3)N21`, 93.6% [at 12.3 µM] (active).
In the case of `CSCCC(NC(=O)c1ccccc1)C(=O)N1CCN(Cc2ccc(Cl)cc2)CC1` (stereo not given), the inhibition was 11.5% [at 12.3 µM].
Regarding `Cc1noc(C)c1NC(=O)N(C)C[C@@H]1Oc2ccc(NS(=O)(=O)c3ccc(F)cc3)cc2CC(=O)N([C@@H](C)CO)C[C@H]1C`, the inhibition was -12%.
For `CCN(CC)CCN(C(=O)c1cc(Cl)sc1Cl)c1nc2cc3c(cc2s1)OCO3` the value was 71.9% [at 12.3 µM] (active).
For `Cn1c(=O)c2c(nc(NCCNC(=O)c3ccco3)n2Cc2ccccc2F)n(C)c1=O` the value was 0.989% [at 12.3 µM]; for `O=C(O)c1cc([N+](=O)[O-])c(Nc2cccc3ccccc23)c([N+](=O)[O-])c1`, 1.53% [at 12.3 µM]; for `COC(=O)[C@@]12CCCN1[C@H](c1ccc(-c3ccc(F)cc3)c(OC)c1)[C@H]1C(=O)N(C)C(=O)[C@H]12`, 71.6% [at 12.3 µM] (active).
`CC(C)(C)N1C(=O)[C@H]2[C@@H](c3ccc(Br)cc3)N3C(=O)N(c4cccc(Cl)c4)C(=O)[C@@]3(C)[C@H]2C1=O`: the inhibition was 72.7% [at 12.3 µM] (active).
For `C[C@@H]1CN([C@H](C)CO)C(=O)c2cccc(NS(=O)(=O)c3ccc(Cl)cc3)c2O[C@H]1CN(C)Cc1ccc(C(F)(F)F)cc1` the value was 9.64%.
For `C[C@@H]1CCCCO[C@H](CN(C)S(=O)(=O)c2cn(C)cn2)[C@H](C)CN([C@@H](C)CO)C(=O)c2cc(NC(=O)Nc3ccc(C(F)(F)F)cc3)ccc2O1` the value was -4.59%; for `CCCNC(=O)N1CCC2(CC1)CN(C(=O)CN1CCOCC1)[C@H](CO)c1[nH]c3cc(OC)ccc3c12`, -5.75%.
For `C[C@@H]1CN([C@H](C)CO)S(=O)(=O)c2ccc(C#CCN(C)C)cc2O[C@@H]1CN(C)C` the value was 5.39%; for `CCS(=O)(=O)N[C@@H]1CC[C@@H](CC(=O)NCC2CC2)O[C@H]1CO`, -3.04%; for `Cc1cc(C)cc(NC(=S)NCCc2c[nH]c3ccccc23)c1`, 2.48% [at 12.3 µM].
As to `CC(=O)c1ccc(S(=O)(=O)N2CCN(C(=O)/C=C/c3ccc4ccccc4n3)CC2)cc1`, the inhibition is 21.1% [at 12.3 µM].
For `O=C(CCS(=O)(=O)c1ccccc1)Nc1nc2c(s1)CCCC2` the value was 60.1% [at 12.3 µM] (active); for `O=c1c2c3c(sc2n(CCN2CCCC2)c(=O)n1Cc1ccccc1)CCCCC3`, 46.8% [at 12.3 µM]; for `CO[C@@H]1CN(C)C(=O)c2cc(NC(=O)c3ccc(F)cc3)ccc2OC[C@H](C)NC[C@@H]1C`, -6.15%.
The value for `COc1ccc(NC(=O)c2oc3ccc(S(=O)(=O)N4CCOCC4)cc3c2C)cc1` was 6.27% [at 12.3 µM]; that for `CN(c1ccc2nc3ccccc3c(=O)n2n1)C1CCCCC1` was 68.2% [at 12.3 µM] (active); that for `CCn1c(=S)[nH]c2sc3c(c2c1=O)CCCCC3` was -33.7% [at 12.3 µM].
For `CC(C)NC(=O)N(C)C[C@@H]1OCCCC[C@@H](C)Oc2ccc(NC(=O)c3ccccc3)cc2C(=O)N([C@@H](C)CO)C[C@H]1C` the value was -4.61%; for `O=C(Nc1ccn(CCCNCc2ccc3[nH]ccc3c2)c(=O)n1)OCc1ccccc1`, 1.22% [at 12.3 µM]; for `Cc1cc(NC(=O)c2ccco2)c(=O)n(Cc2c(F)cccc2Cl)c1`, -1.03% [at 12.3 µM].
Turning to `COc1ccc(CNc2ncnc3ccccc23)cc1`, the inhibition was 77% [at 12.3 µM] (active).
The value for `C[C@@H]1CN([C@@H](C)CO)C(=O)c2cc(NS(=O)(=O)c3cccs3)ccc2O[C@H]1CN(C)CC1CCCCC1` was -17.2%.
